Screening data from PubChem BioAssay.
Gal4-VP16 FLuc: counter-screen for ROR gamma inhibitors: Gal4-VP16 reporter. Drosophila S2 Gal4-VP16 UAS-luciferase, luminescence, 20 h. Potency, µM (highest dose often 53.6 µM), actives largely listed as inhibitors. 310,000 compounds, 3.5% hits. AID 2546;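 further: Gal4-VP16 expression switched on by copper sulfate through the metallothionein promoter; nearly all actives have a fitted effect of over 50% in size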
TDP1 cell CPT: growth inhibition of DT40 Tdp1-/-;hTDP1 cells with camptothecin (screen for TDP1 inhibitors). chicken DT40 Tdp1-/-;hTDP1 cells + 20 nM CPT, ATP luminescence, 48 h. Potency, µM (top dose mostly 46.2 µM), usual class: inhibitors. 420,000 compounds, 12% hits. AID 686979; further: nearly all actives have a fitted effect of over 55% in size
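Cell growth measured by CellTiter-Glo luminescence after a minimum 48 h, 37 C compound exposure with 20 nM CPT in Tdp1-knockout DT40 cells stably expressing hTDP1, seeded 400/well; qHTS titration format.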
IL1B secr inh: inflammasome signaling inhibition, IL-1 beta readout | AID 743279 | THP-1 LPS/ATP IL-1B secretion, AlphaLISA, 16 h; active compounds read low | activity change, % at 57.5 µM | 360,000 compounds, 4.7% hits; in the data active means activity change below about -50%; inconclusive means mostly about -30% to -49%
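Secreted IL-1B measured by AlphaLISA bead assay after 16 h compound exposure of THP-1 cells; compounds (final up to 57.5 uM) added 1 h before LPS (250 ng/mL) and ATP (1.25 mM) stimulation; lower signal means less secretion.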
DT40 TDP1 no CPT: qHTS for Inhibitors of human tyrosyl-DNA phosphodiesterase 1 (TDP1): qHTS in cells in absence of CPT; DT40 Tdp1-/- hTDP1 cells, no CPT, ATP luminescence, 48 h; AID 686978, 2013; 420,000 compounds, 15% hits; Potency, µM (highest dose often 46.2 µM), usual class: inhibitors; further: nearly all actives have a fitted effect of over 55% in size
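No-CPT arm: Tdp1-/-;hTDP1 DT40 cells (400/well) plus compounds, incubated ≥48 hr at 37 °C. Readout CellTiter-Glo luminescence.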
LDHA inh: LDHA (human) enzyme inhibition | activity change, % (values are at about 110 or 230 µM) | purified LDHA, NADH/diaphorase-resazurin fluorescence; active compounds read low | 480,000 compounds, 0.15% hits | P00338 | AID 1347041; in the data active means activity change below about -30%; inconclusive means mostly about -25% to -30%
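LDH5 2 nM; NADH 0.06 mM, pyruvate 0.2 mM; 200 mM Tris pH 7.4, EDTA, Tween-20; 5 min RT. Detection: diaphorase 0.133 mg/mL + resazurin 37 µM, fluorescence ex540/em590 at 0 and 20 min; normalized to enzyme-free and DMSO wells.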
RORg inh: inhibitors of mouse ROR gamma transcriptional activity | P51450 | AID 2551 | 310,000 compounds, 5.4% hits | Potency, µM (titrated, usually from 53.6 µM), hits mostly inhibitors | Drosophila S2 Gal4-RORgamma UAS-luciferase reporter, 20 h; further: nearly all actives have a fitted effect of over 60% in size
Target sequence (P51450 whole entry, looked up, the tested form may be a part): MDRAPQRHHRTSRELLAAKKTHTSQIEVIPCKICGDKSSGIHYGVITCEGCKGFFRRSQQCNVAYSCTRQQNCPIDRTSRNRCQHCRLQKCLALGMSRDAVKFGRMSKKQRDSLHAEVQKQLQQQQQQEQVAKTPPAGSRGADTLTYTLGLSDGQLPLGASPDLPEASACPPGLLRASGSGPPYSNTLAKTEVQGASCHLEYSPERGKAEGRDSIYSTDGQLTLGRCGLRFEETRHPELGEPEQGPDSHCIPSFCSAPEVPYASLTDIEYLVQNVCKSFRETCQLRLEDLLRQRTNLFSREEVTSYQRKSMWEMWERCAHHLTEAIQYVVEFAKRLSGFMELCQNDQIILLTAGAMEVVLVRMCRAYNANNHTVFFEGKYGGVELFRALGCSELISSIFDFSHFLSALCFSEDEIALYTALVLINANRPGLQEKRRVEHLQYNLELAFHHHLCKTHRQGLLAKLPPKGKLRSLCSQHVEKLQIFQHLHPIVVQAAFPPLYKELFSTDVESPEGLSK
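Luminescence from a UAS-regulated Photinus luciferase reporter in stably transfected Drosophila Schneider cells is measured; decreased signal marks ROR gamma inhibition. Fusion expression is induced by 700 uM copper sulfate for 20 hr.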
Numbers stand for hits; - = inactive; ? = inconclusive; . = not tested or not shown; [ ] = another dose, or the depositor's remark. Hits are enriched below; roughly 18% of the tested compounds scored in any of these assays. Unless noted, the call rests on the fitted dose curve; in most records, active means well fitted curve in the direction sought with a large enough effect; inconclusive means small, poorly fitted or top-dose-only effect, or another doubt; inactive means no such curve, though single readings can be large; an effect the other way counts as inactive or inconclusive.

SMILES | Gal4-VP16 FLuc | TDP1 cell CPT | IL1B secr inh | DT40 TDP1 no CPT | LDHA inh | RORg inh
Cc1csc(C(C#N)C(=O)c2cc3ccccc3o2)n1 (configuration not stated) | - | ? | - | ? | - | 10µM
OC1(C#Cc2c(-c3ccsc3)oc3ccc(N4CCOCC4)cc23)CCCCC1 | . | ? | - | ? | - | .
O=C(Oc1cccc(/C=N/Nc2nc(N3CCOCC3)nc(N3CCOCC3)n2)c1)c1ccco1 | - | ? | - | ? | - | -
O=C(c1ccc(C(F)(F)F)cc1)N1CCN(C/C=C/c2ccccc2)CC1 | . | . | . | . | - | .
COC(=O)c1ccc(C(=O)OC)c(-n2c(=O)c3ccccc3c3ccccc3c2=O)c1 | ? | ? | - | ? | - | 10µM
CC(=O)Nc1cc(-c2cccc(C(=O)N(C)C)c2)cn2c(-c3ccc(F)c(Cl)c3)cnc12 | . | ? | - | ? | - | .
CC1(C)Cc2c(sc3nc(SCC(=O)O)[nH]c(=O)c23)CO1 | - | - | - | - | - | -[10 µM]
CCCNC(=O)CN1CCN(Cc2nc3ccccc3o2)CC1 | . | . | . | . | - | .
COc1cccc(-c2ncn(CCc3ccccc3OC)c2C(C)C)c1 | . | 7.3µM | - | 5.8µM | - | .
O=C(O)c1ccc(NC(=O)c2cccc(N3C(=O)C4C5CCC(C5)C4C3=O)c2)cc1 (configuration not stated) | - | - | - | - | - | -
Cc1cccc(C(=O)NNC(=O)C23CC4CC(CC(C4)C2)C3)c1O | ? | ? | - | ? | - | 6.3µM
NC(=O)c1cccc(C(=O)NC2CCCc3ccccc32)c1 (configuration not stated) | . | . | . | . | - | .
CCCCN(CC)S(=O)(=O)c1ccc(C(=O)N=c2sc3cc(NC(C)=O)ccc3n2C)cc1 | - | 8.2µM | - | 16µM | - | ?
O=C1CC[C@@H](O)CCN1CC[C@H](Sc1ccc(Br)cc1)c1ccccc1 | . | 23µM | - | 10µM | - | .
CCCc1cc(N2CCN(c3ccccc3F)CC2)n2cnnc2n1 | . | 18µM | . | 26µM | - | .
CCn1c(C)nc2cc(C(=O)N/N=C/c3ccccc3)ccc21 | ? | - | - | - | - | -
CCN(CC)C(=O)c1cccc(-c2csc(C(O)c3ccc(F)c(F)c3)n2)c1 (configuration not stated) | . | 23µM | - | ? | - | .
CS(=O)(=O)N1CCN(C(=O)c2cc(-c3ccncc3)nc3ccc(Cl)cc23)CC1 | - | - | - | ? | - | -
Fc1ccc(N2CCN(C(c3cccs3)c3nnnn3CCc3ccccc3)CC2)cc1 (configuration not stated) | - | ? | - | 23.1µM | - | -
Cc1cc(OC(C)C(=O)N(Cc2ccco2)Cc2ccccc2F)cc(C)c1Cl (configuration not stated) | . | 21µM | . | 13µM | - | .
CCCCNc1c(-c2cc3ccccc3o2)nc2nc(C)cc(C)n12 | . | ? | - | 23.1µM | - | .
CCN1CCN(S(=O)(=O)c2ccc(Cl)c(C(=O)N(C)Cc3ccc(F)cc3)c2)CC1 | . | - | - | ? | - | .
CC(Oc1ccc(Br)cc1)c1nc2c3ccccc3nc(=S)n2[nH]1 (configuration not stated) | 1.26µM | ? | - | 14.6µM | - | 0.282µM
COc1cc(C(=O)N2CCC(c3nc4ccccc4s3)CC2)cc(OC)c1OC | . | ? | . | 21µM | - | .
CCOC(=O)C1=C(C)NC(SCC(=O)O)=C(C#N)C1c1ccco1 (configuration not stated) | - | - | - | - | - | -
SMILES | Gal4-VP16 FLuc | TDP1 cell CPT | IL1B secr inh | DT40 TDP1 no CPT | LDHA inh | RORg inh
CCn1cc(C(=O)NCC(C)C)c(=O)c2cc(F)c(N3CCN(C)CC3)cc21 | - | - | - | - | - | -
O=C(O)C(c1c[nH]c2cc(Cl)ccc12)N1CCN(CCOc2ccc(Cl)cc2)CC1 (configuration not stated) | . | . | . | . | - | .
CC(C)c1ccc(NC(=O)C(c2ccccc2)N2CCN(C(=O)c3ccco3)CC2)cc1 (configuration not stated) | - | ? | ? | 18µM | - | -
CCOC(=O)C(=O)Nc1c(C(=O)Nc2ccc(F)cc2)oc2ccccc12 | . | . | . | . | - | .
CN(c1ccccc1)S(=O)(=O)c1ccc(NC(=O)c2ccc(F)cc2)cc1 | . | - | -85.7 | ? | - | .
Cc1cc(O)c(Oc2cc(C)cc(O)c2O)c(O)c1 | ? | 4.61µM | - | 5.17µM | - | 17.8µM
CCN(CC)C(=O)C1=C(C)N(CCCOC)C(=O)C(CC(=O)NC(c2ccccc2)c2ccccc2)C1 (configuration not stated) | . | 5.8µM | - | 7.3µM | - | .
Cn1nc(-c2ccc(N3CCOCC3)c([N+](=O)[O-])c2)c2ccccc2c1=O | . | . | . | . | - | .
COc1ccc(/C=C2/Sc3ccc(C(=O)N4CCOCC4)cc3NC2=O)cc1OC | - | ? | - | - | - | -
CCOc1cc(C(=O)Nc2c(NC3CCCCC3)c3ccccc3oc2=O)cc(OCC)c1OCC | . | . | . | . | - | .
C=CCC[C@@H](Cc1ccc(F)cc1)C(=O)OC[C@H]1CCCN1C(=O)[C@@H](CC=C)CC(=O)N[C@H](CO)Cc1ccccc1 | . | ? | - | ? | - | .
CCCc1cc(C(=O)Nc2cccc3ccccc23)n(C)n1 | - | ? | - | ? | - | -
CC(C)N(C(=O)[C@H]1C[C@H](CC(=O)NCc2ccco2)C(=O)N2CCc3c([nH]c4cc(-c5ccco5)ccc34)[C@]12C)C(C)C | . | ? | ? | ? | - | .
Cc1cc(C(=O)NCCc2ccc(Cl)cc2)c2ccccc2n1 | - | - | - | ? | - | -
Oc1ccc(O)cc1 | ? | 21µM | . | ? | . | 11µM
N#Cc1c2c(c(Cl)n3c1nc1ccccc13)CCCC2 | . | 0.71µM | . | 0.89µM | - | .
COC(=O)C1(NC(=O)c2ccc(OC)c(OC)c2)CCCCC1 | . | . | . | . | - | .
Cc1ccc(CNC(=O)c2ccccc2NCC(=O)N2CC(=O)Nc3ccccc32)cc1 | . | . | . | . | - | .
N#Cc1cccc(C(=O)N(CCc2ccccc2)Cc2cccs2)c1 | - | ? | - | 25.9µM | - | -
Cc1cccc(C(=O)NCc2nnc(SCC(=O)NC3=NCCS3)n2C)c1 | ? | ? | - | 16.4µM | - | -
O=C(CSc1nc2ccccc2o1)Nc1ccc(O)cc1 | . | . | . | . | - | .
Cc1nn(C(C)C(=O)NCc2ccco2)c(=O)c2c1sc1ccccc12 (configuration not stated) | . | . | . | . | - | .
CC(=O)N1CCCN(Cc2cn(-c3ccc(C)cc3)nc2-c2ccc(F)cc2)CC1 | - | ? | -77.9 | 18.4µM | - | -
